Experimental data reported in PubChem BioAssay AID1159580 (chemical genetic matrix, 2015).
Out of some 5,500 compounds screened, about 2,000 (36%) were called active. Roughly 18% stayed inconclusive and do not appear here. Rule as the data show it: active = normalized growth mostly below about 0.91 (no sharp cut-off); inconclusive = no clear call, values can overlap the other calls; inactive = mostly above about 0.92. Some of the results follow.

Experiment: chemical genetic growth profiling, strain panel (AID 1159580);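 also: tested at 20 µM; growth read once vehicle control cultures reached saturation at 30 °C; 1 = growth at the plate median or of vehicle wells; lower values mean less growth of the strain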
Conditions: growth OD

Measured: normalized growth

C=CCN1CC[C@]23c4c5ccc(O)c4OC2C(=O)CC[C@@]3(O)[C@H]1C5 (some centres not stated)
inactive: S. cerevisiae deletion strains, locus YJR075W, strain HOC1, hits give low values 1 | S. cerevisiae deletion strains, locus YKL009W, strain mrt4, hits give low values 0.977 | S. cerevisiae deletion strains, locus YKL068W, hits give low values 0.993 | S. cerevisiae deletion strains, locus YKL085W, strain MDH1 (second series), hits give low values 1 | S. cerevisiae deletion strains, locus YKL085W, strain MDH1, hits give low values 1 | S. cerevisiae deletion strains, locus YKL160W, strain elf1, hits give low values 0.975 | S. cerevisiae deletion strains, locus YKL190W, strain CNB1, hits give low values 1 | S. cerevisiae deletion strains, locus YKR001C, strain vps1, hits give low values 0.989 | S. cerevisiae deletion strains, locus YKR026C, strain gcn3, hits give low values 0.979 | S. cerevisiae deletion strains, locus YKR091W, strain srl3, hits give low values 0.973 | S. cerevisiae deletion strains, locus YLL001W, strain dnm1, hits give low values 0.983 | S. cerevisiae deletion strains, locus YLL026W, hits give low values 0.988 | S. cerevisiae deletion strains, locus YLL041C, strain sdh2, hits give low values 0.963 | S. cerevisiae deletion strains, locus YLR027C, strain aat2, hits give low values 0.976 | S. cerevisiae deletion strains, locus YLR039C, strain RIC1, hits give low values 1 | S. cerevisiae deletion strains, locus YLR058C, strain SHM2, hits give low values 1.01 | S. cerevisiae deletion strains, locus YLR102C, strain apc9, hits give low values 0.998 | S. cerevisiae deletion strains, locus YLR113W, strain HOG1, hits give low values 0.973 | S. cerevisiae deletion strains, locus YLR221C, strain rsa3, hits give low values 0.982 | S. cerevisiae deletion strains, locus YLR258W, strain gsy2, hits give low values 0.983 | S. cerevisiae deletion strains, locus YLR262C, strain YPT6 (second series), hits give low values 0.97 | S. cerevisiae deletion strains, locus YLR262C, strain YPT6, hits give low values 1.04 | S. cerevisiae deletion strains, locus YLR268W, strain sec22, hits give low values 1.04 | S. cerevisiae deletion strains, locus YLR320W, strain mms22, hits give low values 0.969 | S. cerevisiae deletion strains, locus YLR330W, strain CHS5, hits give low values 1.01 | S. cerevisiae deletion strains, locus YLR342W, strain FKS1 (second series), hits give low values 1.01 | S. cerevisiae deletion strains, locus YLR342W, strain FKS1, hits give low values 0.962 | S. cerevisiae deletion strains, locus YLR357W, strain rsc2, hits give low values 0.939 | S. cerevisiae deletion strains, locus YLR370C, strain arc18, hits give low values 0.973 | S. cerevisiae deletion strains, locus YLR371W, strain rom2, hits give low values 0.976 | S. cerevisiae deletion strains, locus YLR384C, strain iki3, hits give low values 0.963 | S. cerevisiae deletion strains, locus YLR418C, strain cdc73, hits give low values 0.999 | S. cerevisiae deletion strains, locus YML016C, strain PPZ1, hits give low values 1.01 | S. cerevisiae deletion strains, locus YML032C, strain rad52, hits give low values 1.02 | S. cerevisiae deletion strains, locus YML120C, strain ndi1, hits give low values 0.974 | S. cerevisiae deletion strains, locus YML124C, strain tub3, hits give low values 0.991 | S. cerevisiae deletion strains, locus YMR058W, strain fet3, hits give low values 0.98 | S. cerevisiae deletion strains, locus YMR078C, strain ctf18, hits give low values 1 | S. cerevisiae deletion strains, locus YMR125W, strain sto1, hits give low values 0.936 | S. cerevisiae deletion strains, locus YMR129W, hits give low values 0.954 | S. cerevisiae deletion strains, locus YMR205C, strain PFK2, hits give low values 0.979 | S. cerevisiae deletion strains, locus YMR223W, strain ubp8, hits give low values 0.99 | S. cerevisiae deletion strains, locus YMR231W, strain pep5, hits give low values 0.977 | S. cerevisiae deletion strains, locus YMR263W, strain SAP30, hits give low values 1.02 | S. cerevisiae deletion strains, locus YMR307W, strain GAS1, hits give low values 1.05 | S. cerevisiae deletion strains, locus YNL067W, strain RPL9B, hits give low values 1.02 | S. cerevisiae deletion strains, locus YNL071W, strain lat1, hits give low values 0.956 | S. cerevisiae deletion strains, locus YNL128W, strain TEP1, hits give low values 1.01 | S. cerevisiae deletion strains, locus YNL153C, strain GIM3, hits give low values 1.02 | S. cerevisiae deletion strains, locus YNL183C, strain NPR1, hits give low values 0.941 | S. cerevisiae deletion strains, locus YNL209W, strain ssb2, hits give low values 0.945 | S. cerevisiae deletion strains, locus YNL233W, strain BNI4, hits give low values 1.03 | S. cerevisiae deletion strains, locus YNL248C, strain rpa49, hits give low values 0.948 | S. cerevisiae deletion strains, locus YNL250W, strain rad50, hits give low values 0.988 | S. cerevisiae deletion strains, locus YNL271C, strain bni1, hits give low values 0.998 | S. cerevisiae deletion strains, locus YNL298W, strain CLA4, hits give low values 1.01 | S. cerevisiae deletion strains, locus YNL307C, strain MCK1, hits give low values 0.996 | S. cerevisiae deletion strains, locus YNL322C, strain KRE1 (second series), hits give low values 0.927 | S. cerevisiae deletion strains, locus YNL322C, strain KRE1, hits give low values 1 | S. cerevisiae deletion strains, locus YNR049C, strain mso1, hits give low values 0.973 | S. cerevisiae deletion strains, locus YNR052C, strain pop2, hits give low values 1 | S. cerevisiae deletion strains, locus YOL006C, strain TOP1, hits give low values 1.07 | S. cerevisiae deletion strains, locus YOL012C, strain htz1 0.779 | S. cerevisiae deletion strains, locus YOL147C, strain pex11, hits give low values 0.996 | S. cerevisiae deletion strains, locus YOR001W, strain rrp6, hits give low values 0.97 | S. cerevisiae deletion strains, locus YOR061W, strain CKA2, hits give low values 1.02 | S. cerevisiae deletion strains, locus YOR069W, strain VPS5, hits give low values 1.01 | S. cerevisiae deletion strains, locus YOR070C, strain gyp1, hits give low values 0.964 | S. cerevisiae deletion strains, locus YOR080W, strain dia2, hits give low values 0.969 | S. cerevisiae deletion strains, locus YOR083W, strain WHI5, hits give low values 0.979 | S. cerevisiae deletion strains, locus YOR106W, strain vam3, hits give low values 0.948 | S. cerevisiae deletion strains, locus YOR136W, strain idh2, hits give low values 0.995 | S. cerevisiae deletion strains, locus YOR144C, strain elg1, hits give low values 1 | S. cerevisiae deletion strains, locus YOR184W, strain ser1, hits give low values 0.998 | S. cerevisiae deletion strains, locus YOR231W, strain MKK1, hits give low values 0.994 | S. cerevisiae deletion strains, locus YOR265W, strain rbl2, hits give low values 0.983 | S. cerevisiae deletion strains, locus YOR270C, strain vph1, hits give low values 0.935 | S. cerevisiae deletion strains, locus YOR290C, strain snf2, hits give low values 0.968 | S. cerevisiae deletion strains, locus YOR316C, strain cot1, hits give low values 0.994 | S. cerevisiae deletion strains, locus YPL051W, strain arl3, hits give low values 0.983 | S. cerevisiae deletion strains, locus YPL055C, strain LGE1, hits give low values 1.01 | S. cerevisiae deletion strains, locus YPL078C, strain atp4, hits give low values 0.968 | S. cerevisiae deletion strains, locus YPL106C, strain sse1, hits give low values 0.957 | S. cerevisiae deletion strains, locus YPL240C, strain hsp82, hits give low values 0.965 | S. cerevisiae deletion strains, locus YPL241C, strain CIN2, hits give low values 1.01 | S. cerevisiae deletion strains, locus YPL256C, strain CLN2, hits give low values 0.979 | S. cerevisiae deletion strains, locus YPR119W, strain clb2, hits give low values 1 | S. cerevisiae deletion strains, locus YPR141C, strain kar3, hits give low values 0.996 | S. cerevisiae deletion strains, locus YPR163C, strain tif3, hits give low values 0.996 | S. cerevisiae deletion strains, locus YPR167C, strain met16, hits give low values 1 | S. cerevisiae deletion strains, strain wtn01, hits give low values 1.01 | S. cerevisiae strains, strain wild type, hits give low values 1.01
